Holding throughout (assay): DAPPL (digital affinity profiling via proximity ligation, sequencing); 10 mM Tris-HCl pH 7.5, 50 mM NaCl, 1 mM DTT, 4% glycerol, room temperature, 30 min; GST-TFs on glutathione beads, 16-mer random dsDNA library, 0.1% formaldehyde crosslink after washing; high values mean tight binding
For one experiment, the target named is T1, FEV (Homo sapiens, UniProt Q99581 1-238).
T1 sequence: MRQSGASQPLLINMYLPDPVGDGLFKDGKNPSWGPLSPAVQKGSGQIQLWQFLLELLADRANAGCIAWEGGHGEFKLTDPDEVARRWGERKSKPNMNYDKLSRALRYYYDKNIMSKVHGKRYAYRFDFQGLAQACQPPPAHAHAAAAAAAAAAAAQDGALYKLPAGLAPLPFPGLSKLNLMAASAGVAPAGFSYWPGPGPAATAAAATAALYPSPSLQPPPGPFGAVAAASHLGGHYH
The note with it: protein: recombinant; tags: N-terminal GST; dsDNA, one strand shown. The essentials: (§1)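 Binding signal is defined as a hexamer's read frequency for one factor over its frequency for the tag-only sample. To obtain reads, GST-fused human transcription factors were expressed in yeast, captured on glutathione beads, barcoded with DNA and pooled with that sample. Pools met 200 nmole of a 16-mer random double-stranded DNA library in Tris/NaCl/DTT/glycerol buffer for 30 min at room temperature before washing, 0.1% formaldehyde crosslinking, proximity ligation (BsaI/T4 ligase, 1 h, 37 °C), PCR and Illumina NextSeq500 sequencing.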

Another experiment has as its target ETV5 (Homo sapiens, UniProt P41161 1-510). The note with it: protein: recombinant; tags: N-terminal GST; dsDNA, one strand shown. The essentials:
as §1

A further experiment has as its target HSF1 (Homo sapiens, UniProt Q00613 1-529). The note with it: protein: recombinant; tags: N-terminal GST; chain copies: 3; dsDNA, one strand shown. In short, it runs like this:
as §1

Another experiment addresses T2, SPIC (Homo sapiens, UniProt Q8N5J4 1-248).
T2 sequence: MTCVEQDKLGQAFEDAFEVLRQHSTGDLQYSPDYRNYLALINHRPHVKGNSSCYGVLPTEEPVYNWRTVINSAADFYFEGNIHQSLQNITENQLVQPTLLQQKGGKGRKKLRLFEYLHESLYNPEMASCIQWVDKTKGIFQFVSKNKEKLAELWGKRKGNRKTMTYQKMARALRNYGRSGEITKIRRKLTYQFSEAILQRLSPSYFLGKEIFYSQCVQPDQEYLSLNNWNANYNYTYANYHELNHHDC
The note with it: protein: recombinant; tags: N-terminal GST; dsDNA, one strand shown. In short, it runs like this:
as §1

Another experiment concerns the target ELF4 (Homo sapiens, UniProt Q99607 1-663). The note with it: protein: recombinant; tags: N-terminal GST; dsDNA, one strand shown. In short, it runs like this:
as §1

In another experiment the target is T3, ELK4 (Homo sapiens, UniProt P28324-2 1-405).
T3 sequence: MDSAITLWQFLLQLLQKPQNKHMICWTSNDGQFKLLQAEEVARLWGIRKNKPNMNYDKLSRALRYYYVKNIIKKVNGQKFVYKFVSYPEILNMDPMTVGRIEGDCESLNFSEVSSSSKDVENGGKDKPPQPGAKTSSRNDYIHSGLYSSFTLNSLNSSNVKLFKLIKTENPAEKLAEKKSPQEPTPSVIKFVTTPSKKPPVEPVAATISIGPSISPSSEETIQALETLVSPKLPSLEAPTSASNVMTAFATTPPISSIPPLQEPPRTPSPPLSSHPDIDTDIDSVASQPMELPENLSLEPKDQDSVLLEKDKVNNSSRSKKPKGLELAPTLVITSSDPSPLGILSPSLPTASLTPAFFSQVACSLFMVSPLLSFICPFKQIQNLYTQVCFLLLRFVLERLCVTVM
The note with it: protein: recombinant; tags: N-terminal GST; dsDNA, one strand shown. The essentials: as §1

The next experiment concerns the target T4, ETV2 (Homo sapiens, UniProt O00321 1-342).
T4 sequence: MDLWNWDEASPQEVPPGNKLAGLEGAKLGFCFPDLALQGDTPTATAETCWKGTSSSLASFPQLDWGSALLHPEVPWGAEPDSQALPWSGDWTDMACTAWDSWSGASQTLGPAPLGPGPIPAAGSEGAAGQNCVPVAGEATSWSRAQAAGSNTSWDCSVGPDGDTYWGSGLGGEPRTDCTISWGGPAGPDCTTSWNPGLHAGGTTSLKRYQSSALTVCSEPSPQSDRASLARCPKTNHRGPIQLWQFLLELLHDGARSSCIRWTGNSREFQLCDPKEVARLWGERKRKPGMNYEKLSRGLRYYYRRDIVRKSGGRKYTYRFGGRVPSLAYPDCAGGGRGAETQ
The note with it: protein: recombinant; tags: N-terminal GST; dsDNA, one strand shown. The essentials: as §1

For another experiment, the target named is T5, ELF3 (Homo sapiens, UniProt P78545 1-371).
T5 sequence: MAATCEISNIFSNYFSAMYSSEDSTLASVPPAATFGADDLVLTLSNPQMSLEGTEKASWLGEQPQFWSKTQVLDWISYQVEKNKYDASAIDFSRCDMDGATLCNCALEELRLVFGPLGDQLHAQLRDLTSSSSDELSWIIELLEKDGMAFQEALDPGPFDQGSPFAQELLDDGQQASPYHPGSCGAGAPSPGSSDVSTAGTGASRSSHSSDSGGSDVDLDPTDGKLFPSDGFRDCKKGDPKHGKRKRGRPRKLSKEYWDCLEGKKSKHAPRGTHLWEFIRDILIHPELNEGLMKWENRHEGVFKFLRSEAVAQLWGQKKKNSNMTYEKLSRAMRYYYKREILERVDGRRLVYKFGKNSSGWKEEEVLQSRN
The note with it: protein: recombinant; tags: N-terminal GST; dsDNA, one strand shown. In short, it runs like this:
as §1

A further experiment concerns the target CRX (Homo sapiens, UniProt O43186 1-299). The note with it: protein: recombinant; tags: N-terminal GST; dsDNA, one strand shown. The essentials:
as §1

The next experiment deals with ETV1 (Homo sapiens, UniProt P50549 1-477). The note with it: protein: recombinant; tags: N-terminal GST; dsDNA, one strand shown. The essentials:
as §1

The target in another experiment is T6, ERF (Homo sapiens, UniProt P50548 1-548).
T6 sequence: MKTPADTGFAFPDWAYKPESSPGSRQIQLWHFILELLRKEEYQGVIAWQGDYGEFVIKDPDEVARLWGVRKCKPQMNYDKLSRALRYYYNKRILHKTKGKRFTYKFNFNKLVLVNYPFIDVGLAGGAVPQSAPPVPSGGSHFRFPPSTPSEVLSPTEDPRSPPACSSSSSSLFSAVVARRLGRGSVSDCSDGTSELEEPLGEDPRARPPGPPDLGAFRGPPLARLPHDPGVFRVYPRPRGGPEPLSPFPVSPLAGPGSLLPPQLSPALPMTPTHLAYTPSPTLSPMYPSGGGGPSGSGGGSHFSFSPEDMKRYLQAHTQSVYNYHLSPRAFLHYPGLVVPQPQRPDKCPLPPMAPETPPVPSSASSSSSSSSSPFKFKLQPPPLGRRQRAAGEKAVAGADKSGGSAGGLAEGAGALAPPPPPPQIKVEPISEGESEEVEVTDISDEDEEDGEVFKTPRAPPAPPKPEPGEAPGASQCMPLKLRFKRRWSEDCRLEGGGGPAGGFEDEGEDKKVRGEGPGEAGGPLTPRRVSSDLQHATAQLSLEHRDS
The note with it: protein: recombinant; tags: N-terminal GST; dsDNA, one strand shown. The essentials:
as §1

A further experiment addresses T7, ETV3L (Homo sapiens, UniProt Q6ZN32 1-361).
T7 sequence: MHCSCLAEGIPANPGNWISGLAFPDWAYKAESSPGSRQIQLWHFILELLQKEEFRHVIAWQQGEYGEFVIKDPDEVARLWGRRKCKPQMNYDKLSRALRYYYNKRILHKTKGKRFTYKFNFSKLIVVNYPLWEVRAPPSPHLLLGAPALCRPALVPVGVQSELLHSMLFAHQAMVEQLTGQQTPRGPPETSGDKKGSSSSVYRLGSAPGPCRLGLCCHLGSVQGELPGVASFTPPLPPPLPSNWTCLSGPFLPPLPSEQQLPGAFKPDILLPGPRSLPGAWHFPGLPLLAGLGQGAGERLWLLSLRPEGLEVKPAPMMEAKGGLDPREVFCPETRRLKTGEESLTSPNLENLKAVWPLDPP
The note with it: protein: recombinant; tags: N-terminal GST; dsDNA, one strand shown. In short, it runs like this: as §1

A further experiment has as its target T8, ETS2 (Homo sapiens, UniProt P15036 1-469).
T8 sequence: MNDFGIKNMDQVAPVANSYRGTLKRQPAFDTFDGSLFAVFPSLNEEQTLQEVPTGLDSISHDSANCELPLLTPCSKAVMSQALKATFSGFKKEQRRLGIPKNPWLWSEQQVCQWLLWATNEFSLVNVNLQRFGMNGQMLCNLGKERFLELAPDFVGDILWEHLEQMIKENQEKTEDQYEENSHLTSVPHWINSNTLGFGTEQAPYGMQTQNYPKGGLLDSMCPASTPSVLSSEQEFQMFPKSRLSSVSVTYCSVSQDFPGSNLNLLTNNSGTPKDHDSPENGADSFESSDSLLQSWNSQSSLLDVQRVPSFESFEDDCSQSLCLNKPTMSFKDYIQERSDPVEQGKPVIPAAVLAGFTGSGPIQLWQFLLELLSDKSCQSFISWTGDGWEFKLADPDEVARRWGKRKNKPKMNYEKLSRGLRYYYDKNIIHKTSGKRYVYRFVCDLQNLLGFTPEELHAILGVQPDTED
The note with it: protein: recombinant; tags: N-terminal GST; dsDNA, one strand shown. In short, it runs like this: as §1

For a further experiment, the target named is T9, SPDEF (Homo sapiens, UniProt O95238 1-335).
T9 sequence: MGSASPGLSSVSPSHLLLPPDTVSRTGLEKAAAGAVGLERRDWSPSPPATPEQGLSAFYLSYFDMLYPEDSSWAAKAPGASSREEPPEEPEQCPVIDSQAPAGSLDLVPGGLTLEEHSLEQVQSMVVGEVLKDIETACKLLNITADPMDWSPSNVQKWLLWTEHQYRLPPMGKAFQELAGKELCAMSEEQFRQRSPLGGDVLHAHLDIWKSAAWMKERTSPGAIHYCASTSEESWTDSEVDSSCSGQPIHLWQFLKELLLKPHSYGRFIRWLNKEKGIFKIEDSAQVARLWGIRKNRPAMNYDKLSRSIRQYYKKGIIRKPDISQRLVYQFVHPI
The note with it: protein: recombinant; tags: N-terminal GST; dsDNA, one strand shown. In short, it runs like this:
as §1

The next experiment deals with T10, ETV7 (Homo sapiens, UniProt Q9Y603 1-341).
T10 sequence: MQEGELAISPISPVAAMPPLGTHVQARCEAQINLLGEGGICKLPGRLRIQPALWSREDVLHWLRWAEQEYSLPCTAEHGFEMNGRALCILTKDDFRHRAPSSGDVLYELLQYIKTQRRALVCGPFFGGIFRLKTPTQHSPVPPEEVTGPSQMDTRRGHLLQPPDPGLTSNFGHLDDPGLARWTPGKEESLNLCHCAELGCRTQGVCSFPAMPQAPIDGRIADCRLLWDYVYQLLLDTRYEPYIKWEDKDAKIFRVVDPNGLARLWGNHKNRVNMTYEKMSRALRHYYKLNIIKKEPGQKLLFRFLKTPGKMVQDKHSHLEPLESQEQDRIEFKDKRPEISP
The note with it: protein: recombinant; tags: N-terminal GST; dsDNA, one strand shown. The essentials:
as §1

A further experiment deals with T11, ELF5 (Homo sapiens, UniProt Q9UKW6-2 1-255).
T11 sequence: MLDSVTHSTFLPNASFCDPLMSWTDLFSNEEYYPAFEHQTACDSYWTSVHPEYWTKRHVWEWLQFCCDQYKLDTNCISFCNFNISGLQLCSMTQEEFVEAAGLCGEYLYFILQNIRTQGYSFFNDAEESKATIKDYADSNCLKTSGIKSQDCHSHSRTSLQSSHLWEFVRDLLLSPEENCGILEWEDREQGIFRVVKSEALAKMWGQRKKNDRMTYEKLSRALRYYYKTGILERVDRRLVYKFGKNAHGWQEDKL
The note with it: protein: recombinant; tags: N-terminal GST; dsDNA, one strand shown. In short, it runs like this: as §1

The next experiment concerns the target T12, ETV3 (Homo sapiens, UniProt P41162-2 1-143).
T12 sequence: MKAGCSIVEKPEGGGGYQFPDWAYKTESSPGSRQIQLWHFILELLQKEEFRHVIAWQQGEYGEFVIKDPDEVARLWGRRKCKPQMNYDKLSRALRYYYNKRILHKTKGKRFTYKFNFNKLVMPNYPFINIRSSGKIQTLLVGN
The note with it: protein: recombinant; tags: N-terminal GST; dsDNA, one strand shown. The essentials: as §1

A further experiment concerns the target ETV6 (Homo sapiens, UniProt P41212 1-452). The note with it: protein: recombinant; tags: N-terminal GST; dsDNA, one strand shown. In short, it runs like this:
as §1

CRX, sequence (O43186 whole entry): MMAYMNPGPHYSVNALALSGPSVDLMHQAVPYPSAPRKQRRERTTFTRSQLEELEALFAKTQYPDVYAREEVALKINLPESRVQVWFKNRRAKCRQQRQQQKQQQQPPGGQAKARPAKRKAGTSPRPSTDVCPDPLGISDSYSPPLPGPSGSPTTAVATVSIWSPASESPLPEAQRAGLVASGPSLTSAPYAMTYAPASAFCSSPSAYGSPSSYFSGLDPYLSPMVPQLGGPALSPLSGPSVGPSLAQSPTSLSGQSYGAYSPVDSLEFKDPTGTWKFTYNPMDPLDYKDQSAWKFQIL
ETV6, sequence (P41212 whole entry): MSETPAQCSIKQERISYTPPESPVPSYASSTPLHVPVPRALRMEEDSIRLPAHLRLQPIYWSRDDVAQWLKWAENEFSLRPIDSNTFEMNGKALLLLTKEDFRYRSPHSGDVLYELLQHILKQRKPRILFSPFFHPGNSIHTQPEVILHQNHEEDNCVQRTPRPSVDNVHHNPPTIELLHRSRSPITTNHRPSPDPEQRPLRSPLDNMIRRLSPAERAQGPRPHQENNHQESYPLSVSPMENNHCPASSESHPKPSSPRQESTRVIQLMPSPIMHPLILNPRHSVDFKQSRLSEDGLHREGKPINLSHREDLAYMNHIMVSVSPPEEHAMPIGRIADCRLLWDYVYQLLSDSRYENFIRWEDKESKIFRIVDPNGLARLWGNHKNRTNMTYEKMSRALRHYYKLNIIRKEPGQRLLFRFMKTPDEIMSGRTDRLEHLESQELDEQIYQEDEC
ETV5, sequence (P41161 whole entry): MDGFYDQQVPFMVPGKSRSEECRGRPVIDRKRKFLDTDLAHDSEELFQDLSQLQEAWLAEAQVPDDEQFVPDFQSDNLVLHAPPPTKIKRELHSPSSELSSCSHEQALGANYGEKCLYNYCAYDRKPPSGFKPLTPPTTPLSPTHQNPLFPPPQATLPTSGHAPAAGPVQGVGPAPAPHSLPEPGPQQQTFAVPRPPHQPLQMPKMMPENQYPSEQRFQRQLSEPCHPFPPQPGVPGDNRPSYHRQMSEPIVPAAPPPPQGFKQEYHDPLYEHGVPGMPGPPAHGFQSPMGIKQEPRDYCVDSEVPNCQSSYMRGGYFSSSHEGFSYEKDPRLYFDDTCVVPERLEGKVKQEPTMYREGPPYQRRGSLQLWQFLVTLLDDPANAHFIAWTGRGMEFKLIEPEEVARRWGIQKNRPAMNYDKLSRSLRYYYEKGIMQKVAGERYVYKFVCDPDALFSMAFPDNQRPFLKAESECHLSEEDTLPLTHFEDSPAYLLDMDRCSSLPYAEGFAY
ETV1, sequence (P50549 whole entry): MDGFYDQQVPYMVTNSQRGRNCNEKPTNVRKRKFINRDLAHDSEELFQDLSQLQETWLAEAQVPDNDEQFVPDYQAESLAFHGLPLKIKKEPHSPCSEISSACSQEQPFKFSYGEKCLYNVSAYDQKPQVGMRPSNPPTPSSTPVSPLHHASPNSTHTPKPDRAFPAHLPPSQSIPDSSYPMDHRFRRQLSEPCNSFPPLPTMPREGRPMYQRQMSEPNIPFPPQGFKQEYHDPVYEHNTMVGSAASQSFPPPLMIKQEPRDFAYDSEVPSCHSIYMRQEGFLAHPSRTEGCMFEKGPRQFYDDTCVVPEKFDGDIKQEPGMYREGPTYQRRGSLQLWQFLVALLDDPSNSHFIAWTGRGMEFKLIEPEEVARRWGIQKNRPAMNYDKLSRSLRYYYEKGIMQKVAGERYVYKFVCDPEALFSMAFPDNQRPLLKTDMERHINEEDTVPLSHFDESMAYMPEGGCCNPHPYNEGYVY
HSF1, sequence (Q00613 whole entry): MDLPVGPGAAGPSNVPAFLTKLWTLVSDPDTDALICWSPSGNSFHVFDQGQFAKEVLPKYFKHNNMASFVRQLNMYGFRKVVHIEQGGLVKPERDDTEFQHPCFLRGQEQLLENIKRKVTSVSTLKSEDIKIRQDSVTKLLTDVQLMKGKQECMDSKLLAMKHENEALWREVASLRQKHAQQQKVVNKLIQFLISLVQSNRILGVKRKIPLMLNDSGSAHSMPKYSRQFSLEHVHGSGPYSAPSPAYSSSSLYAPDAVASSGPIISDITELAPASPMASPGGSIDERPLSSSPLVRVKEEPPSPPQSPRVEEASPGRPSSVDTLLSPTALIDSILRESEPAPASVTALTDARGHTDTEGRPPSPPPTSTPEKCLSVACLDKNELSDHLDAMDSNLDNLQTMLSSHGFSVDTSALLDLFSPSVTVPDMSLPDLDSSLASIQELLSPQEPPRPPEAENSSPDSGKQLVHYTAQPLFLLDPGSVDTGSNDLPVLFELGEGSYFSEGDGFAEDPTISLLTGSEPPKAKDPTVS
ELF4, sequence (Q99607 whole entry): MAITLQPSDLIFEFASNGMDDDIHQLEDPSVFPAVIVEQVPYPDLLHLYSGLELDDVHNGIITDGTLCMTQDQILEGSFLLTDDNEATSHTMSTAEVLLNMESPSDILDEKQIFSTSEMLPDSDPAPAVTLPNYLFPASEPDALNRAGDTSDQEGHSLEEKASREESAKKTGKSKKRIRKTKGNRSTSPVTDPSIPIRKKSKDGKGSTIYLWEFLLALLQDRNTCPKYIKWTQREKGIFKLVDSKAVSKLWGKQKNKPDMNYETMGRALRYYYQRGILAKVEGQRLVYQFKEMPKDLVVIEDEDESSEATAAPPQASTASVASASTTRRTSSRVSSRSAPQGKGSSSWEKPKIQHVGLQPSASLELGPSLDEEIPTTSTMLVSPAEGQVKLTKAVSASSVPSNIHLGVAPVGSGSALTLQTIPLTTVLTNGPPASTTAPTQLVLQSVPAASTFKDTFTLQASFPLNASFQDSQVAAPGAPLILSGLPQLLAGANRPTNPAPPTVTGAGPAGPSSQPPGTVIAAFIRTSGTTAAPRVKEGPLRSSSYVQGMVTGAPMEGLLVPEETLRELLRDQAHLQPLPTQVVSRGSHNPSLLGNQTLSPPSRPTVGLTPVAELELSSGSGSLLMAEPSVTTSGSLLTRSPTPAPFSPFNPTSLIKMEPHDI

For TACTTT, the binding signal with FEV was 1.33 fold enrichment (6-mer frequency, TF over GST control); with ETV5, 1.38 fold enrichment (6-mer frequency, TF over GST control); with HSF1 it was 1.44 fold enrichment (6-mer frequency, TF over GST control); with SPIC, 1.26 fold enrichment (6-mer frequency, TF over GST control); with ELF4, 1.43 fold enrichment (6-mer frequency, TF over GST control); with ELK4, 1.4 fold enrichment (6-mer frequency, TF over GST control). The binding signal with ETV2 was 1.33 fold enrichment (6-mer frequency, TF over GST control); with ELF3 it was 1.73 fold enrichment (6-mer frequency, TF over GST control); in the experiment with CRX, 1.71 fold enrichment (6-mer frequency, TF over GST control); with ETV1, 1.39 fold enrichment (6-mer frequency, TF over GST control); with ERF it was 1.39 fold enrichment (6-mer frequency, TF over GST control); in the experiment with ETV3L it was 1.35 fold enrichment (6-mer frequency, TF over GST control). Further, the binding signal with ETS2 is 1.32 fold enrichment (6-mer frequency, TF over GST control); with SPDEF, 1.35 fold enrichment (6-mer frequency, TF over GST control); with ETV7, 1.36 fold enrichment (6-mer frequency, TF over GST control); with ELF5, 1.34 fold enrichment (6-mer frequency, TF over GST control); in the experiment with ETV3, 1.34 fold enrichment (6-mer frequency, TF over GST control); with ETV6 it was 1.37 fold enrichment (6-mer frequency, TF over GST control).
